Measured values as given in PubChem BioAssay (EPA / NIEHS).
Records with an inconclusive call do not appear. Some compounds were tested as several samples or in several runs, with calls that do not always agree. Activity calls are given as the source filed them. Rule for the calls, unless noted: active = hit-call score of the fitted dose curve at least 0.9, where 1 is the maximum; inactive = score below 0.9.

Tests used:
[1] = ATG_M_06_TRANS: Attagene TRANS-FACTORIAL HepG2 Assay for M06 Transcription Factor (Internal Marker) (AID 2282983; active = hit-call score of the fitted dose curve at least 0.9, where 1 is the maximum;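 for AC50: potency for rise in reporter mRNA above DMSO baseline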); settings: HepG2 Attagene TRANS M06 internal marker reporter
How it was run: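 Internal-marker background readout from a multiplexed TRANS reporter system in HepG2; 24 h dosing; mRNA induction quantified by RT-PCR plus capillary electrophoresis fluorescence; DMSO as negative control and baseline.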

[2] = ATG_M_32_TRANS: Attagene TRANS-FACTORIAL HepG2 Assay for M32 Transcription Factor (Internal Marker) (AID 2282984; active = hit-call score of the fitted dose curve at least 0.9, where 1 is the maximum); settings: HepG2 Attagene TRANS M32 internal marker reporter
How it was run: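 Human hepatoma HepG2, transient MRTU transfection, 24 h treatment. RNA → RT-PCR → fluorescent primer extension → HpaI digest (2 h, 37 C) → CE. Positive-direction fit vs DMSO.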

[3] = target: Nuclear respiratory factor 1 (Homo sapiens) (UniProt Q16656); assay: ATG_NRF1_CIS: Attagene CIS-FACTORIAL HepG2 Assay for human Nuclear Respiratory Factor 1 (NRF1) Orphan Gene (AID 2282987); settings: HepG2 NRF1 cis-element reporter, Attagene multiplex; actives raise or lower the signal
How it was run: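 Multiplexed cis-reporter assay, HepG2 cells, 24 h treatment. Total RNA → oligo(dT) RT → PCR with reporter-specific primers → 6-FAM primer extension → HpaI cut → CE. Bidirectional fit vs DMSO.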

[4] = target: Myc proto-oncogene protein (Homo sapiens) (UniProt P01106); assay: ATG_Myc_CIS: Attagene CIS-FACTORIAL HepG2 Assay for human Myelocytomatosis (Myc) Proto-Oncogene Transcription Factor (AID 2282990); settings: HepG2, Attagene cis-reporter transcription factor activity; actives raise or lower the signal
How it was run: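 HepG2 cells transiently transfected with multiple cis-promoter-driven reporter transcription units, so endogenous TF activity is read. After 24 h compound exposure, reporter mRNA was quantified by RT-PCR, 6-FAM labelling, HpaI digestion and capillary electrophoresis; bidirectional fit versus DMSO.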

[5] = ATG_NF_kB_CIS: Attagene CIS-FACTORIAL HepG2 Assay for human Nuclear Factor Kappa B (NF-kB) (AID 2282991); settings: HepG2 Attagene cis-factorial NF-kB reporter mRNA; actives raise or lower the signal
How it was run: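 Transient MRTU transfection of human HepG2 liver cells → 24 h chemical exposure → total RNA, oligo(dT) RT → PCR, 6-FAM primer extension, HpaI digest 2 h 37 C → CE fragment analysis. Bidirectional fitting, DMSO negative control.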

[6] = ATG_NFI_CIS: Attagene CIS-FACTORIAL HepG2 Assay for human Nuclear Factor I (NFI) (AID 2282989); settings: HepG2 cis-regulatory reporter, NFI response element transcription; actives raise or lower the signal
How it was run: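 Read-out: reporter mRNA via RT-PCR plus capillary electrophoresis with fluorescence detection. Transiently transfected HepG2 (endogenous TF activity on cis promoters), 24 h compound exposure; gain or loss of signal fitted against DMSO.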

[7] = ATG_NRF2_ARE_CIS: Attagene CIS-FACTORIAL HepG2 Assay for human Nuclear Factor Erythroid 2 Related Factor 2 (NFR2) response to Antioxidant Response Elements (ARE) (AID 2282992); settings: HepG2 Attagene ARE/NRF2 reporter, transcription factor activity; actives raise or lower the signal;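 for AC50: reporter mRNA level measured by RT-PCR and capillary electrophoresis fluorescence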
How it was run: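 Multiplexed reporter mRNA profiling in HepG2 after a 24 h chemical exposure. Curves fitted in both directions relative to DMSO negative control.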

[8] = target: Transcriptional activator Myb (Homo sapiens) (UniProt P10242); assay: ATG_Myb_CIS: Attagene CIS-FACTORIAL HepG2 Assay for human Myeloblastosis (Myb) Proto-Oncogene Transcription Factor (AID 2282986); settings: HepG2 Attagene CIS-FACTORIAL Myb reporter transcription; actives raise or lower the signal
How it was run: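 Reporter transcript levels, quantified by fluorescent RT-PCR and capillary electrophoresis, serve as the read-out. Transfected HepG2 cells carrying cis-promoter reporter units are dosed for 24 hours, and curves are fitted bidirectionally against DMSO controls.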

[9] = target: Nuclear receptor subfamily 4 group A member 2 (Homo sapiens) (UniProt P43354); assay: ATG_NURR1_TRANS: Attagene TRANS-FACTORIAL HepG2 Assay for human Nuclear Receptor Related Protein 1 (NURR1) (AID 2282985; active = hit-call score of the fitted dose curve at least 0.9, where 1 is the maximum); settings: HepG2 Attagene TRANS reporter, mRNA readout
How it was run: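 After 24 h chemical dosing, total RNA from transiently transfected HepG2 cells was reverse-transcribed and reporter cDNA PCR-amplified, FAM-labelled and analysed by capillary electrophoresis. Activity fitted in positive direction, DMSO as negative control.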

Measured: AC50

Sequence of Nuclear respiratory factor 1 (Homo sapiens) (Q16656 whole entry, looked up): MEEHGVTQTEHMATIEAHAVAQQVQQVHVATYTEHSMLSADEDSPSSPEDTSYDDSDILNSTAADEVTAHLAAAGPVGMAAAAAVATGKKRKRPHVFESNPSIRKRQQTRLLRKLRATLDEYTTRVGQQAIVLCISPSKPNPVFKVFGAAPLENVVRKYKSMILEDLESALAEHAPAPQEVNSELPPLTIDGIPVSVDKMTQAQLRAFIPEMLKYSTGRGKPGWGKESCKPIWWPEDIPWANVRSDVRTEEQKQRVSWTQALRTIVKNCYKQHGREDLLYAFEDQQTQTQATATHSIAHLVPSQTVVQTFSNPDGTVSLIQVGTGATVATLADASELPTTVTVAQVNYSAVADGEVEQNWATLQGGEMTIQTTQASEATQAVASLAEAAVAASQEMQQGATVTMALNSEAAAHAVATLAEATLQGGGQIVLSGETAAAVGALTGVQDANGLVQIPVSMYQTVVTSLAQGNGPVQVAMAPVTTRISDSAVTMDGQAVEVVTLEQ
Sequence of Transcriptional activator Myb (Homo sapiens) (P10242 whole entry, looked up): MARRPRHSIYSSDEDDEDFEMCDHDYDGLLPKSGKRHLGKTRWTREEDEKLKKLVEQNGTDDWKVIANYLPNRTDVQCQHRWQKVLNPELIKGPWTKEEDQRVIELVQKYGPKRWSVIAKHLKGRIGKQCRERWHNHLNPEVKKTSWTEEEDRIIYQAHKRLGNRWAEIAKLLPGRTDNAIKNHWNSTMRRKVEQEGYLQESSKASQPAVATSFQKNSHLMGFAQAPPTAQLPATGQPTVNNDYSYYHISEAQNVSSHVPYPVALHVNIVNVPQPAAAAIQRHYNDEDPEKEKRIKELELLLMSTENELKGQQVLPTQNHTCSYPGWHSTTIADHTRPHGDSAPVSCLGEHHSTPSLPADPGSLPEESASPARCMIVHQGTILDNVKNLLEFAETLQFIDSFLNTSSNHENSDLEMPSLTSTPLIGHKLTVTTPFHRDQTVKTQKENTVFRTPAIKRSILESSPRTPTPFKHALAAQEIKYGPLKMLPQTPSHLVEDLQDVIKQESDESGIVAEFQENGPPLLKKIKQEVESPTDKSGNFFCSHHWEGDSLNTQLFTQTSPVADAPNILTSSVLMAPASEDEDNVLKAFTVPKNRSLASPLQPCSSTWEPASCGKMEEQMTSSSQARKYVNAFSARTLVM
Sequence of Nuclear receptor subfamily 4 group A member 2 (Homo sapiens) (P43354 whole entry, looked up): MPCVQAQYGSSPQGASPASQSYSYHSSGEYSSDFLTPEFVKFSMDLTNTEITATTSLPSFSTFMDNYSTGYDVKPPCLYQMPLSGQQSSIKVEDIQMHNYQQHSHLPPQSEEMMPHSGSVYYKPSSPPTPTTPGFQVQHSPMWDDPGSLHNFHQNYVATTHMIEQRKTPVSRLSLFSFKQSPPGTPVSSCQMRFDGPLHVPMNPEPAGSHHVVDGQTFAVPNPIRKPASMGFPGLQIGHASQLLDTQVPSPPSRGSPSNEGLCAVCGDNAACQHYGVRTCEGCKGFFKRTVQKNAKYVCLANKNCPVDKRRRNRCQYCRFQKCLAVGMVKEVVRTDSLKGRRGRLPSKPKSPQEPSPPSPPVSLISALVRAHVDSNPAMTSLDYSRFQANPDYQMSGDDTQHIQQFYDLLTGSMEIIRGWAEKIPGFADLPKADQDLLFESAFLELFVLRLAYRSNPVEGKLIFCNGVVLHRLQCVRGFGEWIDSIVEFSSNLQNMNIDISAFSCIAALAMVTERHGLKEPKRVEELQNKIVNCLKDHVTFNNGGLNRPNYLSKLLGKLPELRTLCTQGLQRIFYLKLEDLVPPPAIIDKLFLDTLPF
Sequence of Myc proto-oncogene protein (Homo sapiens) (P01106 whole entry, looked up): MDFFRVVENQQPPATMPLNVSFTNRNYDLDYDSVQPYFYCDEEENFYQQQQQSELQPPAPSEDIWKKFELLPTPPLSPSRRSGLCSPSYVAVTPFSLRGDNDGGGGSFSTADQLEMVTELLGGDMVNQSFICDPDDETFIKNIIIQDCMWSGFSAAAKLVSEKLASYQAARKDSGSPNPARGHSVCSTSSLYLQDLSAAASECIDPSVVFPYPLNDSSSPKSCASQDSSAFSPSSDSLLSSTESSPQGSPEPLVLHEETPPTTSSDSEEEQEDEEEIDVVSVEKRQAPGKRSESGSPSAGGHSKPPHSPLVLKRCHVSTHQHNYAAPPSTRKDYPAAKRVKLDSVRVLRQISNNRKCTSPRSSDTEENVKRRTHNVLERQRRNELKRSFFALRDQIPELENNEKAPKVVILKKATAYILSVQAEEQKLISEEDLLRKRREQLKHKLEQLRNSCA

NC(=S)Nc1ccccc1
inactive: [1] | [2] | [3] | [4] | [5]

Nc1ccc(Cl)cc1C(=O)c1ccccc1
inactive: [2] | [3] | [6] | [5] | [7]
active: [1] 160 µM

Cc1cc(=O)[nH]o1
not listed: [9]
inactive: all other assays above

CCOC(=O)/C=C(C)/C=C/C[C@@H](C)CCCC(C)C
inactive: [1] | [2]
active: [9] 125 µM | [3] 65.2 µM | [6] 180 µM | [4] 182 µM | [5] 43.2 µM | [7] 56.5 µM

CCCCOCCOC(C)=O
not listed: [5] | [9]
inactive: all other assays above

ClCC(Cl)CCl
not listed: [5] | [8]
inactive: all other assays above

CC1(C)CCC(Cc2ccc(Cl)cc2)C1(O)Cn1cncn1 (stereo not given)
active: [7] 33.4 µM
not listed: [5] | [8]
inactive: all other assays above

CC(C)C1CCC(Cc2ccc(Cl)cc2)C1(O)Cn1cncn1 (stereo not given)
not listed: [4] | [7] | [9]
inactive: all other assays above

ClC1=C(Cl)[C@]2(Cl)[C@@H]3[C@@H](Cl)[C@@H](Cl)C[C@@H]3[C@@]1(Cl)C2(Cl)Cl
not listed: [4] | [7] | [9]
inactive: all other assays above

CCOP(=S)(OCC)Oc1nc(Cl)c(Cl)cc1Cl
active: [6] 69.6 µM | [7] 33.4 µM
not listed: [5] | [8]
inactive: all other assays above

CCN(CC)C(=O)Cl
not listed: [9]
inactive: all other assays above

Oc1ccc(-c2ccccc2)cc1
active: [4] 176 µM | [7] 100 µM
not listed: [9]
inactive: all other assays above

COc1ccccc1OC
not listed: [8]
inactive: all other assays above

Cn1sc(Cl)cc1=O
inactive: [1] | [2] | [8] | [3] | [6]
active: [5] 139 µM

O=C(Cc1ccccc1)c1ccccc1
active: [7] 19.8 µM
inactive: [1] | [2] | [8] | [3] | [4]

COc1cc(-c2ccc(N)c(OC)c2)ccc1N
active: [6] 79.8 µM
inactive: [1] | [9] | [8] | [3] | [6] | [4] | [5] | [7]

CCc1ccccc1C
not listed: [9]
inactive: all other assays above

COc1cc(OC)nc(NC(=O)NS(=O)(=O)c2ncccc2C(=O)N(C)C)n1
inactive: [1] | [2] | [3] | [4] | [5]

COc1cccc(C=O)c1
not listed: [9]
inactive: all other assays above

C=CC(=O)N(C)C
not listed: [5] | [8] | [9]
inactive: all other assays above

CC(C)(C)c1cc(O)ccc1O
active: [7] 9.05 µM
not listed: [5] | [9]
inactive: all other assays above

COc1ccc(C=O)cc1
not listed: [2] | [7] | [9]
inactive: all other assays above

Cl/C=C/Cl
not listed: [2] | [7] | [9]
inactive: all other assays above

Cl/C=C\C[N+]12CN3CN(CN(C3)C1)C2
active: [5] 53.6 µM | [7] 160 µM
not listed: [1]
inactive: all other assays above

Cc1ccc(N)cc1Cl
not listed: [2] | [7] | [9]
inactive: all other assays above

C[C@H]1O[C@@H](O[C@H]2[C@@H](O)C[C@H](O[C@H]3[C@@H](O)C[C@H](O[C@H]4CC[C@@]5(C)[C@H](CC[C@@H]6[C@@H]5CC[C@]5(C)[C@@H](C7=CC(=O)OC7)CC[C@]65O)C4)O[C@@H]3C)O[C@@H]2C)C[C@H](O)[C@@H]1O
active: [8] 0.0564 µM | [6] 0.171 µM | [4] 23.9 µM
inactive: [1] | [9] | [3] | [7]

CCC1(c2ccc(N)cc2)CCC(=O)NC1=O (stereo not given)
inactive: [1] | [3] | [6] | [4] | [7]

CC(C)(c1ccccc1)c1ccc(O)c(C(C)(C)c2ccccc2)c1
inactive: [1] | [9] | [4]
active: [3] 6.39 µM | [6] 8.31 µM | [5] 8.81 µM | [7] 7.97 µM

CC1CN1P(=O)(N1CC1C)N1CC1C (stereo not given)
not listed: [2] | [5] | [9]
inactive: all other assays above

CC(=O)c1cc(C(C)(C)C)cc2c1CCC2(C)C
active: [9] 27.3 µM | [6] 74.2 µM | [4] 146 µM | [5] 156 µM | [7] 61.7 µM
inactive: [2] | [8] | [3]
